# Assay results published in the supplement of paper PMC8975748.
# Where a name gives a salt, the structure may show the parent alone. ± gives the standard deviation of the averaged measurements.
# Columns and labels:
# [1] = system: Saccharomyces cerevisiae BY4741 SeMeCo community; experiment: z-score of prototroph abundance vs DMSO median; higher = larger share of this subpopulation than in DMSO controls; conditions: 10 µM; 24 h; SM minimal medium; subpopulation (auxotrophy): Prototroph
# Summary of the method: (§1)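 A community of Saccharomyces cerevisiae BY4741 was built from four plasmids that each restored one auxotrophy and encoded a distinct fluorescent protein. Pre-grown overnight to OD600 1.0 and diluted to 0.3, it was dispensed at 70 µl into 384-well plates acoustically predosed with library drugs for a final 10 µM, and grown 24 h in minimal SM medium. Cells were then paraformaldehyde-fixed and imaged by automated confocal microscopy. Thresholds and autofluorescence correction came from single-auxotroph fluorescent strains, and each subpopulation's abundance was scored as a z-score relative to the vehicle-well median.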
# [2] = system: Saccharomyces cerevisiae BY4741 SeMeCo community; experiment: z-score of subpopulation abundance vs DMSO median, subpopulation auxotrophic for L; higher = larger share of this subpopulation than in DMSO controls; conditions: 10 µM; 24 h; SM minimal medium; subpopulation (auxotrophy): L
# Summary of the method: as §1
# [3] = system: Saccharomyces cerevisiae BY4741 SeMeCo community; experiment: z-score of subpopulation abundance vs DMSO median, subpopulation auxotrophic for U; higher = larger share of this subpopulation than in DMSO controls; conditions: 10 µM; 24 h; SM minimal medium; subpopulation (auxotrophy): U
# Summary of the method: as §1
# [4] = system: Saccharomyces cerevisiae BY4741 SeMeCo community; experiment: z-score of subpopulation abundance vs DMSO median, subpopulation auxotrophic for H; higher = larger share of this subpopulation than in DMSO controls; conditions: 10 µM; 24 h; SM minimal medium; subpopulation (auxotrophy): H
# Summary of the method: as §1
# [5] = system: Saccharomyces cerevisiae BY4741 SeMeCo community; experiment: z-score of subpopulation abundance vs DMSO median, subpopulation auxotrophic for LM; higher = larger share of this subpopulation than in DMSO controls; conditions: 10 µM; 24 h; SM minimal medium; subpopulation (auxotrophy): LM
# Summary of the method: as §1
# [6] = system: Saccharomyces cerevisiae BY4741 SeMeCo community; experiment: z-score of subpopulation abundance vs DMSO median, subpopulation auxotrophic for HM; higher = larger share of this subpopulation than in DMSO controls; conditions: 10 µM; 24 h; SM minimal medium; subpopulation (auxotrophy): HM
# Summary of the method: as §1
# [7] = system: Saccharomyces cerevisiae BY4741 SeMeCo community; experiment: z-score of subpopulation abundance vs DMSO median, subpopulation auxotrophic for HU; higher = larger share of this subpopulation than in DMSO controls; conditions: 10 µM; 24 h; SM minimal medium; subpopulation (auxotrophy): HU
# Summary of the method: as §1
# [8] = system: Saccharomyces cerevisiae BY4741 SeMeCo community; experiment: z-score of subpopulation abundance vs DMSO median, subpopulation auxotrophic for UM; higher = larger share of this subpopulation than in DMSO controls; conditions: 10 µM; 24 h; SM minimal medium; subpopulation (auxotrophy): UM
# Summary of the method: as §1
# [9] = system: Saccharomyces cerevisiae BY4741 SeMeCo community; experiment: z-score of subpopulation abundance vs DMSO median, subpopulation auxotrophic for HL; higher = larger share of this subpopulation than in DMSO controls; conditions: 10 µM; 24 h; SM minimal medium; subpopulation (auxotrophy): HL
# Summary of the method: as §1
# [10] = system: Saccharomyces cerevisiae BY4741 SeMeCo community; experiment: z-score of subpopulation abundance vs DMSO median, subpopulation auxotrophic for HLU; higher = larger share of this subpopulation than in DMSO controls; conditions: 10 µM; 24 h; SM minimal medium; subpopulation (auxotrophy): HLU
# Summary of the method: as §1
# [11] = system: Saccharomyces cerevisiae BY4741 SeMeCo community; experiment: z-score of subpopulation abundance vs DMSO median, subpopulation auxotrophic for HLM; higher = larger share of this subpopulation than in DMSO controls; conditions: 10 µM; 24 h; SM minimal medium; subpopulation (auxotrophy): HLM
# Summary of the method: as §1
# [12] = system: Saccharomyces cerevisiae BY4741 SeMeCo community; experiment: z-score of subpopulation abundance vs DMSO median, subpopulation auxotrophic for HUM; higher = larger share of this subpopulation than in DMSO controls; conditions: 10 µM; 24 h; SM minimal medium; subpopulation (auxotrophy): HUM
# Summary of the method: as §1
# [13] = system: Saccharomyces cerevisiae BY4741 SeMeCo community; experiment: z-score of subpopulation abundance vs DMSO median, subpopulation auxotrophic for LUM; higher = larger share of this subpopulation than in DMSO controls; conditions: 10 µM; 24 h; SM minimal medium; subpopulation (auxotrophy): LUM
# Summary of the method: as §1
# [14] = system: Saccharomyces cerevisiae BY4741 SeMeCo community; experiment: mean cell size (pixel area) (pixels); higher = larger cells; conditions: 10 µM; 24 h; SM minimal medium
# Summary of the method: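 A fluorescent Saccharomyces cerevisiae BY4741 community carrying four plasmids was used, with each plasmid complementing one auxotrophy and bearing a fluorescent marker. An overnight preculture at OD600 = 1.0 was diluted to OD600 = 0.3, and 70 µl went into 384-well plates acoustically predosed with drug (final 10 µM) in SM medium for 24 h. After paraformaldehyde fixation, cells were imaged by automated confocal microscopy and analysed in Harmony, giving the mean cell pixel area per well. Each value is the average of 3 replicates. Same SeMeCo high-content imaging drug screen: Selleck FDA-approved drugs at 10 µM, 24 h in SM medium, 384-well plates, 3 replicates.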
# [15] = system: Saccharomyces cerevisiae BY4741 SeMeCo community; experiment: z-score of subpopulation abundance vs DMSO median, subpopulation auxotrophic for M; higher = larger share of this subpopulation than in DMSO controls; conditions: 10 µM; 24 h; SM minimal medium; subpopulation (auxotrophy): M
# Summary of the method: as §1
# [16] = system: Saccharomyces cerevisiae BY4741 SeMeCo community; experiment: z-score of subpopulation abundance vs DMSO median, subpopulation auxotrophic for LU; higher = larger share of this subpopulation than in DMSO controls; conditions: 10 µM; 24 h; SM minimal medium; subpopulation (auxotrophy): LU
# Summary of the method: as §1
# [17] = system: Saccharomyces cerevisiae BY4741 SeMeCo community; experiment: z-score of subpopulation abundance vs DMSO median, subpopulation auxotrophic for HLUM; higher = larger share of this subpopulation than in DMSO controls; conditions: 10 µM; 24 h; SM minimal medium; subpopulation (auxotrophy): HLUM
# Summary of the method: as §1
SMILES,z-score of prototroph abundance [1],z-score of subpopulation abundance [2],z-score of subpopulation abundance [3],z-score of subpopulation abundance [4],z-score of subpopulation abundance [5],z-score of subpopulation abundance [6],z-score of subpopulation abundance [7],z-score of subpopulation abundance [8],z-score of subpopulation abundance [9],z-score of subpopulation abundance [10],z-score of subpopulation abundance [11],z-score of subpopulation abundance [12],z-score of subpopulation abundance [13],mean cell size [14],z-score of subpopulation abundance [15],z-score of subpopulation abundance [16],z-score of subpopulation abundance [17]
Cc1cc(O)cc(C)c1Cl [Chloroxylenol],-1.56,0.85,0.84,0.68,0.41,0.32,1.05,1.27,0.81,0.24,0.76,0.68,0.54,,,,
CCCCN1CCCCC1C(=O)Nc1c(C)cccc1C (configuration not stated) [Bupivacaine HCl],0.23,-0.57,0.36,,-0.93,0.01,-0.26,0.27,-0.36,,0.32,-0.41,-0.72,12.48 ± 0.1,0.05,-0.05,
CCN(CC)C(=O)N1CCN(C)CC1 [Diethylcarbamazine citrate],,-0.21,0.67,-0.57,-0.13,-0.19,-0.43,0.18,-1.04,,0.15,0.13,-0.5,12.6 ± 0.14,-0.11,0.3,-0.66
C1N2CN3CN1CN(C2)C3 [Methenamine],-0.97,-0.63,0.59,0.28,0.49,,0.2,,-0.01,-0.02,0.4,0.39,0.29,,,,-0.16
Clc1ccc(C(Cn2ccnc2)OCc2ccsc2Cl)c(Cl)c1 (configuration not stated) [Tioconazole],-7.82,-2.45,1.22,19.7,-1.99,3.87,10.2,,6.06,,20,3.39,4.03,12.1 ± 0.12,-0.92,-0.51,15.6
O=[N+]([O-])c1ccc(O)c2ncccc12 [Nitroxoline],-16.6,-0.84,-2.48,,4.84,27.9,16.3,,22.6,,65.9,19.7,11,13.6 ± 0.5,1.38,12.2,36.6
C=CCCCCCCCCC(=O)[O-].C=CCCCCCCCCC(=O)[O-].[Zn+2] [Zinc Undecylenate],2.41,-1.01,-0.17,-1.44,,-2.65,,-2.31,-0.05,,-0.76,-0.02,-0.54,11.6 ± 0.15,-3.83,-1.37,3.48
Clc1ccc2c(N3CCN(CCCN4CCN(c5ccnc6cc(Cl)ccc56)CC4)CC3)ccnc2c1 [Piperaquine phosphate],-0.69,0.02,0.1,0.23,0.85,1.16,-0.29,0.36,-0.1,,0.63,-0.06,,12.2 ± 0.16,1.85,-0.13,0.31
